Among the data in PubChem BioAssay AID492950 (Southern Research Specialized Biocontainment Screening …, 2010) are outcome values, retold here.

Entries with a potency or affinity are not part of this list. Activity calls are given as the source filed them. No rule for the calls is given here.

This assay can be described thus: mammalian cell cytotoxicity, dose response, cytotoxicity control (AID 492950). As to conditions: cytotoxicity counter-screen; series mostly up to 40 µM. For orientation: A counterscreen serves to expose hits that act by an unwanted route or on another target.
Regarding `CCOc1ccccc1C1C(C#N)=C(N)Nc2onc(-c3ccccc3)c21` (stereo not given), the result was inactive. Then `Cc1nc2ccccc2c2c1C(=O)N(C)C2=O`, with “inactive”; and `Cc1ccccc1-c1nc(CN(C)C(C)c2ccon2)c(C)o1` (stereo not given), with “inactive”. Turning to `O=C1NC2=C(CCc3ccccc32)C(c2ccccc2)N1` (stereo not given), the outcome was inactive. Then `O=C(Cc1cc(=O)[nH][nH]1)N/N=C/C=C/c1ccccc1`, with “inactive”. In the case of `N#CC1=C(N)Oc2n[nH]c(-c3cccs3)c2C1c1cccs1` (stereo not given), the compound was called inactive. Then `Cc1ccc(-c2cc(=O)[nH][nH]2)c(C)c1`, with “inactive”; and `O=C(CSCc1cc(=O)[nH][nH]1)Nc1ccc(F)cc1`, with “inactive”. The same measure for `O=C(CSc1nnc(-c2ccccc2Cl)o1)Oc1ccc(Br)cc1`: “inactive”; for `CCOC(=O)C/C(C)=N/NC(=O)COc1ccccc1C`: “inactive”; for `CC(=O)N1CCC2(CC1)C(C#N)=C(N)Oc1n[nH]c(CSc3ccc(C)cc3)c12`: “inactive”. The same measure for `Fc1ccc(Oc2nc(-c3ccccc3)nnc2C(F)(F)F)cc1`: “inactive”; for `CCCCc1ccc(NC(=O)CSCc2cc(=O)[nH][nH]2)cc1`: “inactive”; for `CCOc1ccc(-c2[nH]nc3c2C(c2ccc(O)cc2)C(C#N)=C(N)O3)cc1` (stereo not given): “inactive”. With `O=C(Cc1cc(=O)[nH][nH]1)N/N=C/c1c(F)cccc1Cl`, the compound was called inactive. Then `CC(/C=N/NC(=O)Cc1cc(=O)[nH][nH]1)=C\c1ccccc1`, with “inactive”; and `O=C(Cc1ccccc1)c1c[nH]c(C(=O)C(Cl)(Cl)Cl)c1`, with “inactive”. Then `Cc1cc(-c2[nH]nc3c2C(c2ccc(Cl)cc2)C(C#N)=C(N)O3)c(C)s1` (stereo not given), with “inactive”. On to `CSCCC1C(C#N)=C(N)Oc2n[nH]c(-c3cccs3)c21` (stereo not given), for which the result was inactive. As to `O=C(Cc1cc(=O)[nH][nH]1)N/N=C/c1c(Cl)cccc1Cl`, the compound was classed as inactive.

For the compound `CC1=NNC(=O)C1Cc1c(Cl)cccc1Cl` (stereo not given), the result was inactive. Then `O=C(Cc1cc(=O)[nH][nH]1)N/N=C/c1cccc(Cl)c1Cl`, with “inactive”; and `N#CC1=C(N)Oc2n[nH]c(-c3cccs3)c2C1c1ccccc1C(=O)O` (stereo not given), with “inactive”. In the case of `COc1ccc(N(C(=O)COc2cccc(C)c2)S(=O)(=O)c2ccc(C)cc2)cc1`, the compound was called inactive.

Regarding `COc1ccc(-c2[nH]nc3c2C(c2ccoc2)C(C#N)=C(N)O3)cc1` (stereo not given), the compound was classed as inactive. The same measure for `Cc1ccc(C2C(C#N)=C(N)Oc3n[nH]c(-c4cccs4)c32)cc1` (stereo not given): “inactive”; for `Cc1ccc(-c2[nH]nc3c2C(c2ccc(OC(=O)N4CCOCC4)cc2)C(C#N)=C(N)O3)cc1` (stereo not given): “inactive”. The same measure for `O=c1cc(-c2ccc(Br)cc2)[nH][nH]1`: “inactive”; for `Cc1cc(-c2[nH]nc3c2C(c2ccsc2)C(C#N)=C(N)O3)c(C)s1` (stereo not given): “inactive”; for `Cc1[nH]n(-c2ccccc2)c(=O)c1C(c1cccc([N+](=O)[O-])c1)c1c(C)[nH]n(-c2ccccc2)c1=O`: “inactive”.
